DT40 TDP1 no CPT – qHTS for Inhibitors of human tyrosyl-DNA phosphodiesterase 1 (TDP1): qHTS in cells in absence of CPT; DT40 Tdp1-/- hTDP1 cells, no CPT, ATP luminescence, 48 h; 420,000 tested, 15% active; Potency, µM (highest dose often 46.2 µM), without a hit: at the top dose activity change, negative = growth inhibition, usual class: inhibitors; AID 686978, 2013; note: nearly all actives have a fitted effect of over 55% in size
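Growth kinetics read by CellTiter-Glo luminescence after ≥48 hr at 37 °C. Cells: DT40 Tdp1-/- stably carrying human TDP1, 400 per well, compound exposure in the absence of CPT (DMSO vehicle).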
HT1080 IDH1KD tx – qHTS for induction of synthetic lethality in tumor cells producing 2HG: qHTS for the HT-1080-IDH1KD cell line; HT-1080 IDH1 knockdown viability, ATP luminescence, 48 h; Potency, µM (titrated, usually from 46.1 µM), inactives show at the highest dose activity, negative = toxicity, usual class: cytotoxic; 360,000 tested, 2% active;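 note: 0% = DMSO wells and -100% = cell-free medium wells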
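Cytotoxicity counter-line: IDH1KD HT-1080, 48 h, CellTiter-Glo. Curves classed by r2, magnitude and activity.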
KB-3-1 cytotox – qHTS assay for MDR1-selective chemotherapeutics: Primary screen using the parental adenocarcinoma cell KB-3-1 | KB-3-1 viability, CellTiter-Glo ATP luminescence, 72 h | Potency, µM (doses to about 46.1 µM), hits mostly cytotoxic | 400,000 tested, 1.4% active; note: nearly all actives have a fitted effect of over 60% in size
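KB-3-1 cells, DMEM (no phenol red) + 10% FBS; compound by pin transfer, 72 h, 37 °C. Readout: CellTiter-Glo luminescence after 10 min. Data normalized, curve-fitted.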
TDP1 cell CPT – qHTS for Inhibitors of human tyrosyl-DNA phosphodiesterase 1 (TDP1): qHTS in cells in presence of CPT. 420,000 tested, 12% active. chicken DT40 Tdp1-/-;hTDP1 cells + 20 nM CPT, ATP luminescence, 48 h. Potency, µM (titrated, usually from 46.2 µM), for the others: top-dose activity change, negative = growth inhibition, hits mostly inhibitors. AID 686979, 2013; note: nearly all actives have a fitted effect of over 55% in size
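Chicken DT40 Tdp1-/- cells complemented with human TDP1, 400 cells/well, exposed to compounds plus 20 nM camptothecin for at least 48 h at 37 C; viability read as ATP content by CellTiter-Glo luminescence.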
KB-V1 MDR tox – qHTS assay for MDR1-selective chemotherapeutics: Primary screen using the drug-selected MDR subline cells KB-V1 | Potency, µM (titrated, usually from 46.1 µM), actives largely listed as cytotoxic | 400,000 tested, 3.4% active | KB-V1 MDR cells viability, CellTiter-Glo, 72 h | AID 1347076, 2019; note: nearly all actives have a fitted effect of over 60% in size
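Cytotoxicity via CellTiter-Glo luminescence after 72 h compound exposure at 37 degrees C. Cells: drug-selected KB-V1 line, DMEM phenol-red free plus 10% FBS. Compounds tested at multiple concentrations; normalized data fitted to concentration-effect curves.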
HT1080NT lethal – qHTS for induction of synthetic lethality in tumor cells producing 2HG: qHTS for the HT-1080-NT fibrosarcoma cell line; HT-1080-NT fibrosarcoma viability, CellTiter-Glo ATP luminescence, 48 h; Potency, µM (doses to about 46.1 µM), for the others: top-dose activity, negative = less viability, most hits filed as cytotoxic; 360,000 tested, 1.6% active;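 note: NT is the 2HG producing partner of a matched IDH1 knockdown line; 0% = DMSO-treated cells and -100% = media-only wells without cells; nearly all actives have a fitted effect of over 55% in size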
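750 cells/well, RPMI + 5% FBS; 2 h settle, compound pin-transfer, 48 h at 37 degrees C. CellTiter-Glo 10 min RT, luminescence. Normalized to DMSO and media-only wells.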
Active calls of the source: *; i = inactive; ? = inconclusive; nt = not tested or not shown; [ ] = remark or other dose. Most compounds without a hit are left out; they make up all but 19% or so of the library. Calls come from the whole dose curve; as a rule, active = well fitted curve in the direction sought with a large enough effect; inconclusive = small, poorly fitted or top-dose-only effect, or another doubt; inactive = no such curve, though single readings can be large; an effect the other way counts as inactive or inconclusive. Unless noted, % is set by controls: 0 for no effect and ±100 for the full control effect; potency is the fitted concentration of half-maximal effect.

SMILES | DT40 TDP1 no CPT | HT1080 IDH1KD tx | KB-3-1 cytotox | TDP1 cell CPT | KB-V1 MDR tox | HT1080NT lethal
CC1=C(C(=O)OCc2ccc3c(c2)OCO3)C(c2ccc(O)c([N+](=O)[O-])c2)NC(=O)N1 (configuration not stated) | ? | -7.7% | i | -10.2% | i | -13.2%
CC(C)NS(=O)(=O)c1ccc(OCC(=O)N2CCN(c3cccc(Cl)c3)CC2)cc1 | 23.1µM* | nt | i | 14.6µM* | i | nt
Cc1cc2c(cc1C)NC(CC(=O)NCc1ccccc1)C(=O)N2 (configuration not stated) | -23.1% | -28.0% | i | ? | ? | 4.2%
CCOC(=O)c1ccc(-c2ccc(/C=N/NC(=O)CN(c3cccc(C)c3)S(C)(=O)=O)o2)cc1 | 14.6µM* | 0.0% | i | ? | i | 0.0%
O=C(NCCC1=CCCCC1)c1ccc2c(c1)ncn2-c1ccc(F)c(F)c1 | -29.1% | nt | i | ? | i | nt
O=C(c1ccccc1)N1N=C(c2ccccc2)CC1c1ccc2nccnc2c1 (configuration not stated) | ? | 0.9% | i | ? | 7.31µM* | 5.4%
O=C(CNCc1ccccc1)Nc1ccc(F)cc1 | -10.1% | -0.4% | i | -6.8% | ? | -2.9%
Cc1ccc(-c2nc3nc(C)cc(Nc4ccccc4O)n3n2)cc1 | nt | nt | i | nt | ? | nt
CN(c1ccccc1C(=O)Nc1cccc(Cl)c1Cl)S(C)(=O)=O | -9.4% | -3.5% | i | -2.6% | 16.4µM* | -2.8%
Cc1c(N2C(=O)/C(=C/C3CC=CCC3)SC2=S)c(=O)n(-c2ccccc2)n1C (configuration not stated) | ? | -23.9% | i | 18.4µM* | i | ?
CC(C)c1cc(C(C)C)c(S(=O)(=O)NC(c2ccccn2)C23CC2C3)c(C(C)C)c1 (configuration not stated) | 16.4µM* | ? | ? | ? | i | ?
Cc1c2cnn(CC(=O)N3CCN(c4ccc(F)cc4)CC3)c(=O)c2c(C)n1Cc1ccccc1F | 18.4µM* | nt | i | 20.6µM* | i | nt
Cc1cccc(N2CCN(C(=O)CNC(=O)c3cccc([N+](=O)[O-])c3)CC2)c1C | 18.4µM* | -9.0% | i | ? | ? | -14.6%
COc1ccc2c(c1)c1c(c(=O)n(Cc3ccccc3)c(=O)n1CC(=O)Nc1ccccc1OC)n2C | -1.6% | nt | i | 4.5% | i | nt
O=C(COc1ccc(Cl)c(Cl)c1)NN1C(=O)C2C(C1=O)C1C=CC2C12CC2 (configuration not stated) | 18.4µM* | -0.5% | i | -18.9% | i | -0.6%
COc1cc(C)c(S(=O)(=O)Nc2cccc(-c3ccc(N4CCCC4)nn3)c2)cc1C | -36.1% | nt | i | ? | i | nt
CCOC(=O)c1ccc(N=C2NC(=O)CS2)cc1 | -9.7% | 0.7% | i | -8.7% | i | 2.5%
O=C(Nc1ccc(F)cc1)N(CCCN1CCOCC1)Cc1cc2cc3c(cc2[nH]c1=O)OCO3 | ? | -9.2% | ? | ? | i | -0.3%
O=C(CSc1ccc(Cl)cc1)NC(=O)NCc1ccco1 | ? | 0.9% | i | 16.4µM* | i | 0.9%
O=C(CSc1ccc(Cl)cc1)Nc1cccc(NC(=O)c2ccco2)c1 | -26.0% | 24.5% | i | ? | i | -25.8%
O=C(CCc1ccccc1)NC(NC(=S)Nc1ccc(Br)cc1)C(Cl)(Cl)Cl (configuration not stated) | 23.1µM* | ? | i | 23.1µM* | i | 17.8µM*
COc1cc(Cl)ccc1OC1(C)CCN(Cc2cccn2-c2nccs2)C1 (configuration not stated) | 20.6µM* | ? | i | 11.6µM* | i | ?
CCn1c(O)c(N=NC(=O)CNC(=O)Cc2ccccc2)c2ccccc21 | 18.2% | -3.7% | i | -20.4% | i | 2.8%
Cc1ccc(S(=O)(=O)N2CCN(c3nc(-c4cccs4)nc4ncccc34)CC2)cc1 | ? | nt | ? | ? | i | nt
CC12CC3CC(C)(C1)CC(C(=O)NC(=S)N1CCOCC1)(C3)C2 | -9.3% | -16.4% | i | -5.5% | i | 11.2µM*
SMILES | DT40 TDP1 no CPT | HT1080 IDH1KD tx | KB-3-1 cytotox | TDP1 cell CPT | KB-V1 MDR tox | HT1080NT lethal
O=C(Nc1ccccc1)c1sccc1Oc1ccc([N+](=O)[O-])cc1F | 20.6µM* | -25.5% | i | 20.6µM* | i | -14.6%
CCCC(=O)NCC(c1ccc2c(c1)OCO2)N1CCN(c2ccc(F)cc2)CC1 (configuration not stated) | 20.6µM* | nt | i | ? | i | nt
COc1ccc(C(=O)OCC(=O)Nc2ccc(Cl)c(C(F)(F)F)c2)c(OC)c1OC | 20.6µM* | 4.1% | i | 20.6µM* | ? | -5.1%
CCOC(=O)c1ccc(NC(=O)c2ccc(=O)n(Cc3cccc(C)c3)c2)cc1 | 16.4µM* | nt | i | 20.6µM* | ? | nt
Cc1ccc(SCCC(=O)NCc2ccncc2)cc1 | -19.1% | 3.6% | i | -36.4% | ? | -2.7%
O=C(O)C(Oc1ccc2cc(-c3ccc(Cl)cc3)c(=O)oc2c1)c1ccccc1 (configuration not stated) | -0.3% | -0.6% | i | -6.6% | i | -8.9%
COC(=O)C1CCN(CC(=O)Nc2cc(C)c3c(=O)oc4ccccc4c3n2)CC1 | ? | nt | i | -4.5% | i | nt
Cc1cc2nc(-c3nnnn3C3CCCCC3)c(=O)[nH]c2cc1C | ? | 10.1% | i | -42.7% | ? | 15.4%
CCOc1ccc(C(=O)NNC(=O)CNC(=O)c2ccc(C)s2)cc1OC | 0.8% | 11.3% | i | -2.5% | ? | 1.5%[9.24 µM]
N#CCC1(O)C(=O)N(Cc2ccccc2)c2ccccc21 (configuration not stated) | 0.9% | 4.8% | i | -16.4% | i | 1.6%
CSc1oc(-c2ccccc2)nc1S(=O)(=O)c1ccc(C)cc1 | ? | -18.1% | i | ? | 20.6µM* | 5.7%
CN1CCN(c2ncc3nc(-c4cc(F)cc(F)c4)c(=O)n(-c4ccccc4)c3n2)CC1 | -18.2% | nt | nt | -11.5% | nt | nt
O=C(Nc1nnc(-c2ccncc2)s1)Nc1cccc2ccccc12 | nt | nt | i | nt | i | nt
Cc1cccc(N2CCN(C(=O)CS(=O)(=O)c3cccc4nsnc34)CC2C)c1 (configuration not stated) | ? | nt | i | ? | ? | nt
COc1cc(C)nc(Oc2ccc(OCCOc3ccccc3)nn2)n1 | 16.7% | 12.7% | i | -1.3% | i | 8.1%
c1ccc(COc2ccc(-c3cc4nc(NCCCn5ccnc5)ccn4n3)cc2)cc1 | 16.4µM* | ? | i | 23.1µM* | i | ?

Screening data: PubChem, National Center for Advancing Translational Sciences (NCATS)
